Data as given in ChEMBL document CHEMBL3988442, “University of Dundee, Small-Polar-MMV Screening Library” (2021).
For some assays here: Potency and affinity values are given separately.

Assays:
Parameters in all cases: scale not given: direction of the effect not stated beside the values
[1] = target: Protein translocase subunit SecA (Escherichia coli (strain K12)) (UniProt P10408); experiment: Assay to Identify E. coli SecA ATPase Inhibitors; assay type: functional; details: 30 µM
[2] = target: T1, Ubiquitin-activating enzyme e1, putative (Leishmania donovani (strain BPK282A1)) (UniProt E9BSI1); experiment: Leishmania donovani Ubiquitin Activating Enzyme (LdE1); assay type: functional; details: 30 µM
T1 sequence (whole entry): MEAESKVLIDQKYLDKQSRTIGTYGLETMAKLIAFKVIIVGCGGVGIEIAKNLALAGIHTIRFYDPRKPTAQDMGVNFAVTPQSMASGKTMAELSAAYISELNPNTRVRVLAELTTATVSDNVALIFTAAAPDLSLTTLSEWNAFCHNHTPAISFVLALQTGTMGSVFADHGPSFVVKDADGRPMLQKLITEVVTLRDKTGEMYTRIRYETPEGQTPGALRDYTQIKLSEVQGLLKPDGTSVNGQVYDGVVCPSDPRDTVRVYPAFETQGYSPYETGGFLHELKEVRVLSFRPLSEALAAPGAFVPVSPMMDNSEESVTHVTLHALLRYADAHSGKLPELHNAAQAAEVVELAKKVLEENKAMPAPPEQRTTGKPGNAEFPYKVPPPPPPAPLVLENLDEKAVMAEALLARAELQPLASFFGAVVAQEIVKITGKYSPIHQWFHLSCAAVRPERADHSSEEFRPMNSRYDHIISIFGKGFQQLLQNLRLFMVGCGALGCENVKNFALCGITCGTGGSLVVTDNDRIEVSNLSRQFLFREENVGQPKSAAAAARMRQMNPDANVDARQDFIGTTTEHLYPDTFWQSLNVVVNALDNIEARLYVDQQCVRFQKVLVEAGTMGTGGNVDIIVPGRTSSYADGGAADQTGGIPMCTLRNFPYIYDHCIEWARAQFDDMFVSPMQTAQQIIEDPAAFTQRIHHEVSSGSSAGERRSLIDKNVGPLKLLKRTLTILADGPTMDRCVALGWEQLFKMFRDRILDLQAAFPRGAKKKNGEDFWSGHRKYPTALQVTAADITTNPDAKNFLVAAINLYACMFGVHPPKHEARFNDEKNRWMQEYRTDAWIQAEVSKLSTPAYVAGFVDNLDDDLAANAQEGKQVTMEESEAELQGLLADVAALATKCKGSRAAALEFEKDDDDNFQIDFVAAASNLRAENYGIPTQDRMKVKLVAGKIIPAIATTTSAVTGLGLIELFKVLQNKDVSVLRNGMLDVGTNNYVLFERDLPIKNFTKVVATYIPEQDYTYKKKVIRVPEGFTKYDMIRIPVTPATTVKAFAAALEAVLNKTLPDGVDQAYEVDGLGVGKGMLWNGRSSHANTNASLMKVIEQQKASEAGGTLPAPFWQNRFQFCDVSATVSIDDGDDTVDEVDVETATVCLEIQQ

[3] = target: AMP-activated protein kinase, AMPK (Homo sapiens) (UniProt P54646+O43741+P54619+Q9UGJ0+Q9Y478+Q13131+Q9UGI9); experiment: AMP-dependent Kinase enzyme assay. An in vitro enzyme assay that detects ADP turnover that is directly proportional to AMPK activity. This uses naive AMPK that is activated during the assay with MK-8722; assay type: functional; details: 30 µM
[4] = target: Sialic acid-binding Ig-like lectin 9 (Homo sapiens) (UniProt Q9Y336); experiment: Hs-Siglec9 ALPHAscreen SOP 20170721; details: 10 µM
Trypanosoma cruzi = experiment: Trypanosoma cruzi phosphomannomutase and mannose-1-phosphate guanylyltransferase assay; assay type: functional; details: 10 µM
[5] = target: T2, Arginase-2, mitochondrial (Homo sapiens) (UniProt P78540); experiment: in vitro enzyme assay to detect the production of urea directly proportional to the activity of Arginase II; assay type: functional; details: 33.3 µM; also: in the data most compounds retested in dose-response had high values
T2 sequence (whole entry): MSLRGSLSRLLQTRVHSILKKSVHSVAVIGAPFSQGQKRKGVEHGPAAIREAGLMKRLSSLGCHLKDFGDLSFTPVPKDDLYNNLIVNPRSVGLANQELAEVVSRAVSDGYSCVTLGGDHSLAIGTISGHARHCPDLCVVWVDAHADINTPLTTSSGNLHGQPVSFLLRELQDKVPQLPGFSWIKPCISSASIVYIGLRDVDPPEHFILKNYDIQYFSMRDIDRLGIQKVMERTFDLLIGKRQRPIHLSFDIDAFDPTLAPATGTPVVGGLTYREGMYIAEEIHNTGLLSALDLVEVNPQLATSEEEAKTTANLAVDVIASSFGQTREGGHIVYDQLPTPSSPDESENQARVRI

[6] = target: T3, Proteasome subunit beta (Trypanosoma cruzi) (UniProt O96673); experiment: Trypanosoma cruzi proteasome chymotrypsin-like activity (TcProtChymo) assay.; also: in the data most compounds retested in dose-response had high values; assay type: functional; details: 9.37 µM
T3 sequence (whole entry): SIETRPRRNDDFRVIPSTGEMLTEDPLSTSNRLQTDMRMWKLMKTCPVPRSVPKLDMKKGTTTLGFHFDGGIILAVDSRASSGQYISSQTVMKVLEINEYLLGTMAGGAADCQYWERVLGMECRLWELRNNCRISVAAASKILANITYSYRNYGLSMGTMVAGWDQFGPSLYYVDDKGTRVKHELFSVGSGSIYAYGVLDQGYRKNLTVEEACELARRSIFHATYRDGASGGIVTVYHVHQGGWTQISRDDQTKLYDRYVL

Homo sapiens = organism: Homo sapiens; experiment: To identify inhibition of the IFN signalling (Jak-Stat) pathway via expression of an eGFP reporter gene under the control of an IFN-stimulated response element (ISRE) containing MxA promoter.; assay type: functional; details: 30 µM
[7] = target: T4, Tyrosyl-tRNA synthetase, putative (Trypanosoma cruzi (strain CL Brener)) (UniProt Q4DSP6); experiment: Trypanosoma cruzi tyrosyl tRNA synthetase (TcYRS) _High Tyrosine SOP; assay type: functional; details: 30 µM; also: in the data most compounds retested in dose-response had high values
T4 sequence (whole entry): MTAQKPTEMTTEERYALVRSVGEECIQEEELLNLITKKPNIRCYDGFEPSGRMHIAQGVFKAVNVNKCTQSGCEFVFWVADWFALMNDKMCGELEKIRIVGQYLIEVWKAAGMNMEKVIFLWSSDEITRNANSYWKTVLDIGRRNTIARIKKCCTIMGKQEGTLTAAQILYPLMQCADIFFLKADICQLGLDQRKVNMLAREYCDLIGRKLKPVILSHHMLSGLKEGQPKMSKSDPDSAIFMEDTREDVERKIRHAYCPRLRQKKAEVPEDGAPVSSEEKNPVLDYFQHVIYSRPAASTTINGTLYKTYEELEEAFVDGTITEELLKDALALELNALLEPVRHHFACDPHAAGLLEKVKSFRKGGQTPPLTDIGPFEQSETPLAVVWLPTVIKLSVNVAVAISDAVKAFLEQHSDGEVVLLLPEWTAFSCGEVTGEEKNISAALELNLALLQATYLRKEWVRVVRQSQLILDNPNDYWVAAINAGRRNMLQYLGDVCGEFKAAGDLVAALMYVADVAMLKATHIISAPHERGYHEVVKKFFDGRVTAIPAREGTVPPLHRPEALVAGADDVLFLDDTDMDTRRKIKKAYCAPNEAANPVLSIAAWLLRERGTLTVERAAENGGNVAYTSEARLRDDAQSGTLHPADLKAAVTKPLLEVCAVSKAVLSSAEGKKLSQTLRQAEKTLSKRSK

[8] = target: T4, Tyrosyl-tRNA synthetase, putative (Trypanosoma cruzi (strain CL Brener)); experiment: Trypanosoma cruzi tyrosyl tRNA synthetase (TcYRS) SOP; assay type: functional; details: 30 µM
[9] = target: Chromo domain-containing protein 1 (Saccharomyces cerevisiae (strain ATCC 204508 / S288c) (Baker's yeast)) (UniProt P32657); experiment: ScCHD-1 Enzyme Inhibition Assay; assay type: functional; details: 30 µM; also: in the data most compounds retested in dose-response had high values
Chain of Chromo domain-containing protein 1 (Saccharomyces cerevisiae (strain ATCC 204508 / S288c) (Baker's yeast)) (P32657 whole entry, the tested form may be a part): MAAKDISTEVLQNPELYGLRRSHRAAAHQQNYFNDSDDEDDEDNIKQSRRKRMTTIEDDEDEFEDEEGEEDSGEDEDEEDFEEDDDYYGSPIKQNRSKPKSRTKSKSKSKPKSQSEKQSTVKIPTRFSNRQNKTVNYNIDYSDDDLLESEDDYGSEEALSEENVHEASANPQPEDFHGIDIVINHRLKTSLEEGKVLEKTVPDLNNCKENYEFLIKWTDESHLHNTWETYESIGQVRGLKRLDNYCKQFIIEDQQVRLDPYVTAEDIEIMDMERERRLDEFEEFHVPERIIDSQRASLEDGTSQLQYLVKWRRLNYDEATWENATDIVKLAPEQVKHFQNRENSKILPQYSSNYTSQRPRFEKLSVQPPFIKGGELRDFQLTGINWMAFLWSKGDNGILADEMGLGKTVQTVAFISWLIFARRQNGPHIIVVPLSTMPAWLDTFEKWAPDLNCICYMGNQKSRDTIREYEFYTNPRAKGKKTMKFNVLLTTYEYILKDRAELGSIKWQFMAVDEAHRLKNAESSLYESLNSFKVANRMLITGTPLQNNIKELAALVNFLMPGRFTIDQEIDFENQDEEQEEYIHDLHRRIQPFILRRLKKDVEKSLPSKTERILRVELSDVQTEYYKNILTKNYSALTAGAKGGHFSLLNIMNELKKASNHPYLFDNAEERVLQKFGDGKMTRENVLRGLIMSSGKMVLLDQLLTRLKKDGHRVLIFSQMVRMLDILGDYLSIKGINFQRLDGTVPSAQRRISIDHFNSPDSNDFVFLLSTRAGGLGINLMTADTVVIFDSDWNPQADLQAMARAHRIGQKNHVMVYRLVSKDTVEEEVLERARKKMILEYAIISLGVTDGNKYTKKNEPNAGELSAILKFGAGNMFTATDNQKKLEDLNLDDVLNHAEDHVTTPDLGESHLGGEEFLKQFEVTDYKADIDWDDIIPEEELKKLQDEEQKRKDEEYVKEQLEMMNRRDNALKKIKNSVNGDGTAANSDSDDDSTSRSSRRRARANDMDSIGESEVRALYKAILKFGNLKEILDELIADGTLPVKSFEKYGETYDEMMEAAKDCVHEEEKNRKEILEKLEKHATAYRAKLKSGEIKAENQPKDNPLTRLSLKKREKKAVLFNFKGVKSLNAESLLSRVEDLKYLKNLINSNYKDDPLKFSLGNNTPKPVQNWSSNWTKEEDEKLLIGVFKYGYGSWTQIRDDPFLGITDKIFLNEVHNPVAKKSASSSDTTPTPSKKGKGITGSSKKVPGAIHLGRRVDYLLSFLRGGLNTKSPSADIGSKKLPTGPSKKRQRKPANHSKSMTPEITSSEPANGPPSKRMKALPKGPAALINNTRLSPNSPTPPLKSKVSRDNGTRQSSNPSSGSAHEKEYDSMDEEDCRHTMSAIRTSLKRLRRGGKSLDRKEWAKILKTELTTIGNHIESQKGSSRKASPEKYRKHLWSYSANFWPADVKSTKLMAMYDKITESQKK

Chain of Protein translocase subunit SecA (Escherichia coli (strain K12)) (P10408 whole entry): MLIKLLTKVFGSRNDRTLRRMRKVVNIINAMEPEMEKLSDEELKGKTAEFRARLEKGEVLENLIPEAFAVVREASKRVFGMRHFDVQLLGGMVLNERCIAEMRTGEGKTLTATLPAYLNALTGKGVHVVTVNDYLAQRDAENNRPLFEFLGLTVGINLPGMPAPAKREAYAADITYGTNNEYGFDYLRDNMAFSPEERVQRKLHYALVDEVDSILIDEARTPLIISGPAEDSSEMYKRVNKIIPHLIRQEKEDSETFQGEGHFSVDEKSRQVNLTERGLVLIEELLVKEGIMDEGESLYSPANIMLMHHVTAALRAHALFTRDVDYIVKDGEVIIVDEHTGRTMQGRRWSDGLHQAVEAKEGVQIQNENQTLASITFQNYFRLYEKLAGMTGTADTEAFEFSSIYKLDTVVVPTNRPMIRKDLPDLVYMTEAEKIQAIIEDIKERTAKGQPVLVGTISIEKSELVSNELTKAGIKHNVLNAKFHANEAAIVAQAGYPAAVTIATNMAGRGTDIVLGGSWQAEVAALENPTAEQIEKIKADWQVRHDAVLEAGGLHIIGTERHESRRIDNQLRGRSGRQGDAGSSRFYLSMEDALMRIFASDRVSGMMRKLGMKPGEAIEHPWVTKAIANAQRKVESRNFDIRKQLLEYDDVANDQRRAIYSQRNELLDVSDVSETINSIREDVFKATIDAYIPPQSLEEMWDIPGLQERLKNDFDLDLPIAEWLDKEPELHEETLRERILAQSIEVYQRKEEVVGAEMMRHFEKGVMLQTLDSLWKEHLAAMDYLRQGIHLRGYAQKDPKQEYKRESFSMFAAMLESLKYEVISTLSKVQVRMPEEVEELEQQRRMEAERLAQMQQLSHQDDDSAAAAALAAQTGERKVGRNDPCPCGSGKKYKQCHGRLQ
Chain of Sialic acid-binding Ig-like lectin 9 (Homo sapiens) (Q9Y336 whole entry): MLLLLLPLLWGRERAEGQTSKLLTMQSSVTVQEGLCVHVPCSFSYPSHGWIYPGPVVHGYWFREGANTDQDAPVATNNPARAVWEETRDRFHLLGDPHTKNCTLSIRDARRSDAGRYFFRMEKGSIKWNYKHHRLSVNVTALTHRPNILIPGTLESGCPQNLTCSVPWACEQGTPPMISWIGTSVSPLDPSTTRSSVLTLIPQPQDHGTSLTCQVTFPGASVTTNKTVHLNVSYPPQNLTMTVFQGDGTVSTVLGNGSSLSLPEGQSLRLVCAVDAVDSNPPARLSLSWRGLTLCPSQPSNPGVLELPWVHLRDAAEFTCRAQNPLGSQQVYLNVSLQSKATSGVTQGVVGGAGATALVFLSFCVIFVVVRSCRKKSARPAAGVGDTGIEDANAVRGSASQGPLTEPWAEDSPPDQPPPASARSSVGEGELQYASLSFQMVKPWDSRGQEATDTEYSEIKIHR

SMILES	Percent Effect [1] [%]	Percent Effect [2] [%]	Percent Effect [3] [%]	Percent Effect [4] [%]	Percent Effect (Trypanosoma cruzi) [%]	Percent Effect [5] [%]	Percent Effect [6] [%]	Percent Effect (Homo sapiens) [%]	Percent Effect [7] [%]	Percent Effect [8] [%]	Percent Effect [9] [%]
N#Cc1cccnc1N1CCC2(CCCN(C3CCOCC3)C2=O)C1 (stereo not given)	-3.31	5.48	0.329	1.41	2.58	-3.99	8.82	7.98	1.04	1.24	-4.64
Cc1nc(CN(C)C2CCCN(c3cccnn3)C2)no1 (stereo not given)	-0.0171	20.8	-7.88	0.261	-3.18	5.34	9.29	37.1	4.85	0	-5.56
O=C1CC2(CCN(CC3CC3)C2)CN1c1cccc(F)c1 (stereo not given)	-0.129	10.8	-7.34	0.348	-3.81	1.24	4.38	-6.1	3.23	11.1	-0.923
CC(=O)N1CCCC1c1ccc(-c2c(C)noc2C)cn1 (stereo not given)	0.953	-4.05	8.36	2.83	-3.56	6.26	4.52	5.24	-1.07	-3.9	3.24
CC(NCc1cccnc1)c1ccc(OCC(=O)NC2CC2)cc1 (stereo not given)	-4.57	1.27	10.2	0.488	-2.15	-0.215	12.2	-0.549	-2.08	-2.53	4.29
CCCc1nc(N2CCN(CC)CC2)c2c(n1)c(C)nn2CC	-0.47	7.79	2.46	26.2	5.01	-6.9	10.5	10.3	7.53	16.1	-5.13
Cc1nc(CN2CCN(C(=O)c3cc(C4CC4)on3)CC2)cs1	-6.45	13	2.57	3.64	-0.686	5.68	4.45	-4.72	4.76	18.8	-6
CN(CC(=O)NCc1ccccn1)CC1CCCN1c1cccnn1 (stereo not given)	-1.59	-5.41	-4.72	-0.887	-2.15	-3.75	27.8	3.47	8.91	1.22	-0.357
CCNC(=O)c1ccc2c(c1)nc1n2CCN(Cc2ccco2)C1	-1.58	2.63	10.5	1.2	-0.0974	-4.73	13.7	8.32	0	0	-5.62
CN1CCCN(C[C@@H]2CN(C(=O)CCC3CCCC3)C[C@@H]2CO)CC1	-5.09	7.79	1.31	18.7	4.62	-8.28	3.66	-0.683	6.45	11.1	-3.02
